# Key:
# Assay in all cases: PBM binding z-score (relative to random genomic background probes); higher = stronger binding; sequences stand for … in GC…GCGATTGACAGCGTAGAATGAAGG
# [1] = tested on: FXR:RXRa (NR concentration 270 nM, RXRa partner concentration 90 nM)
# Method in brief: (§1)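 Binding z-scores take random background probes as their reference. They come from custom Agilent 4×180K protein-binding microarrays incubated 1 h with ligand-free nuclear receptor dimers, with antibodies against each partner (one per run) detecting binding. Scanned fluorescence was regression-normalized.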
# [2] = tested on: LXRa:RXRa (NR concentration 270 nM, RXRa partner concentration 90 nM)
# Method in brief: as §1
# [3] = tested on: LXRa homodimer (NR concentration 270 nM)
# Method in brief: as §1
# [4] = tested on: LXRb:RXRa (NR concentration 270 nM, RXRa partner concentration 90 nM)
# Method in brief: as §1
# [5] = tested on: LXRb homodimer (NR concentration 270 nM)
# Method in brief: as §1
# [6] = tested on: PPARa:RXRa (NR concentration 270 nM, RXRa partner concentration 90 nM)
# Method in brief: as §1
# [7] = tested on: PPARg:RXRa (NR concentration 180 nM, RXRa partner concentration 90 nM)
# Method in brief: as §1
# [8] = tested on: PPARg:RXRa 270nM:90nM, anti-RXR (NR concentration 270 nM, RXRa partner concentration 90 nM)
# Method in brief: as §1
# [9] = tested on: PPARg:RXRa 30nM:10nM, anti-RXR (NR concentration 30 nM, RXRa partner concentration 10 nM)
# Method in brief: as §1
# [10] = tested on: PPARg:RXRa 90nM:30nM, anti-RXR (NR concentration 90 nM, RXRa partner concentration 30 nM)
# Method in brief: as §1
Sequence,PBM binding z-score [1],PBM binding z-score [2],PBM binding z-score [3],PBM binding z-score [4],PBM binding z-score [5],PBM binding z-score [6],PBM binding z-score [7],PBM binding z-score [8],PBM binding z-score [9],PBM binding z-score [10]
ACCGAAAGGTCGTGAGGTGAGTATACAGAAAGGC,5.42,3.86,-0.204,3.02,0.134,5.29,3.99,4.37,1.42,2.8
ATATGTAGGTTATCGGGTCATGCAGTTTGCGCAT,2.87,3.08,1.26,2.54,0.785,4.99,7.53,6.31,4.45,6.01
GCTGCTAGGTCAACTGATAGTCAGCTAAAGCTCG,4,2.78,-0.18,1.91,-0.159,3.77,2.91,3.17,0.765,2.41
CCTGCCAGGTCAATGGTCAGCTAAAGCAGCTCGC,3.36,2.51,-0.047,1.96,-0.196,3.48,2.59,3.44,0.524,2.57
CCTGCCAGGTCATGGTCAGCTAATCTACAGTATG,3.97,3.04,-0.0461,2.28,-0.151,3.94,2.04,2.5,0.448,1.27
GCATATCGGTAATACAAGGTGAAAGTCCGATTGT,0.694,0.4,0.294,0.243,-0.333,0.84,0.415,0.8,0.385,0.634
TAGCCTAGGTCATCGGCCAGTATACCACGCGAAC,4.02,3.35,0.717,2.54,0.178,3.56,2.62,2.75,0.448,1.67
CCTACTGCGCCATCAGGTCATTGATATCAACGTT,1.39,1.32,1.7,2.2,1.17,1.73,0.376,0.994,0.212,0.573
CCTACTGGGCCATCAGGTCATTAATATCAACGTT,1.02,0.82,1.3,1.37,-0.00307,2.46,2.9,3.3,0.96,3.01
AGAACGAGGGCAATGAATTGATAGCACGGGTGGC,0.314,0.102,-0.259,0.0164,-0.479,1.32,1.27,0.732,0.112,0.346
ATCTCTAGGTAGGACTCAGTTCAGTGAAGAACGC,0.414,0.636,0.659,0.518,1.09,0.278,0.171,0.732,0.37,0.644
CAAACTAGGTCAAGCTCAAAGTCGGTTTGTGCCA,4.15,2.87,0.38,1.86,0.134,4.98,7.79,7.36,4.77,7.27
GCAGACAGGTGAAACGCAGGTAATTCAGGGTGGC,-0.0187,-0.113,-0.552,-0.337,-1.33,0.845,0.419,-0.127,-0.526,-0.551
TGAATGCGGTTATAAGATCAGGGAACGTTGCAAA,-0.202,-0.262,-0.342,-0.407,-0.259,-0.272,-0.0336,0.0368,0.119,-0.242
CGTCCAAGGTCAAGGTCAGTGTAAGAGACTCGAA,7.52,5.66,1.6,4.66,0.633,5.87,6.25,6.02,2.39,4.8
CTATCAAGGTGAACAAGGTCGTTGATTACTATTC,1.16,1.14,-0.163,1.54,-0.39,2.47,1.53,1.51,0.103,0.808
TCAGACAGGTGAAGATAACTCAGGTACGCAGTCG,0.856,0.897,0.162,1.04,-0.112,1.39,1.09,2.31,3.92,2.92
TTACCAAGGTGAAAGGTAGTTGATGCACGCCTTG,0.796,0.851,-0.137,0.456,-0.64,2.7,3.76,4.56,2.81,4.51
ATCTCTAGGTAAGACTCACTTCAGTGAAGAACGC,0.0875,0.0793,-0.134,0.11,0.863,0.00782,0.276,0.0551,0.479,0.192
CTACCAAAGTGAACAAGGTCGTTGATTACTATTC,0.664,0.808,0.427,1.39,0.463,1.34,0.212,0.215,0.23,-0.0383
TCTCGGAGGACCCGAAAGGTCAGAGCTCGACATC,2.35,2.99,1.17,2.77,-0.541,3.34,0.565,2.23,2.07,2.11
TCAGACAGGTGAAGGTCACTCAGGTACGCAGTCG,3.13,3.62,1.36,3.13,0.146,3.72,2.39,3.12,3.84,3.76
TCTAGTTGGTCACGGAGGTTACACACGACGGGTA,1.01,1.19,0.54,1.12,0.211,1.96,1.7,2.35,3.22,2.73
GGGACGAGGGCATTCGAGTTGATAGCATGGCGAT,1.09,1.84,-0.143,0.891,0.141,1.25,0.732,0.668,-0.43,0.0864
